Only some compounds are listed: those with a hit (about 4.5% of all), similar ones and a draw of the others.
DRV1 agonist = agonists of human resolvin D1 receptor DRV1 (GPR32) | CHO-K1 GPR32 beta-arrestin PathHunter luminescence, 90 min; zero percent set by DMSO-only wells | AID 1346428 | activation, % at 76.9 µM | 48,000 tested, 2.5% active;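 active = activation of at least 60% and not above a set upper limit, about 1 call in 100 departs from these limits; inconclusive = activation of 40% to 60%, or above that upper limit; inactive = activation under 40%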; also: 0% is about no effect
Target sequence (O75388 whole entry, looked up): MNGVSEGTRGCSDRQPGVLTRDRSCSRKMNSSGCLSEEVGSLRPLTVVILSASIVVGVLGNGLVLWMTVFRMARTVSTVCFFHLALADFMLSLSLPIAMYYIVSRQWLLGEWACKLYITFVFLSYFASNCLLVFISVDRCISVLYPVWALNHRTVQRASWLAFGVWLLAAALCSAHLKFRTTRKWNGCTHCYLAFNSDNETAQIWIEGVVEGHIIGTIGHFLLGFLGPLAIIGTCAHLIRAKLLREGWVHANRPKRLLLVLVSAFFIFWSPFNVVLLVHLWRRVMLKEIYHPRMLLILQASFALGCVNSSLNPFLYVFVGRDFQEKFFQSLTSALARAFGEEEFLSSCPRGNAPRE
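Agonism was scored as beta-arrestin recruitment to ProLink-fused GPR32 in stably transfected CHO-K1 cells, giving a chemiluminescent beta-Gal signal; compounds were incubated 90 min at 37 °C.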
NTMT1 inhibitor = blocks human N-terminal methyltransferase 1 activity; Q9BV86; 59,000 tested, 2.5% active; NTMT1 MTase-Glo SAH luminescence, purified enzyme; Potency, µM (doses to about 114 µM), for inactives: at the highest dose activity change, negative = inhibition, usual class: inhibitors;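 also: potency is read from the fitted curve at half-maximal effect; plate controls were DMSO vehicle for no effect and no enzyme for full effect; nearly all actives have a fitted effect of over 65% in size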
Target sequence (Q9BV86 whole entry, looked up): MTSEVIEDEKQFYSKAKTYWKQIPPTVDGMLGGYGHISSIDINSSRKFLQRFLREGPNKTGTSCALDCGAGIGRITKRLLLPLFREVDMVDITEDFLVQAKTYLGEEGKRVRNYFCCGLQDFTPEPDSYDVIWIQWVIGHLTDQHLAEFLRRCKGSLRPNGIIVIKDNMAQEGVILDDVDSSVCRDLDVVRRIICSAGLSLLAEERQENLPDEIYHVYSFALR
SKOV3 invasion = ovarian cancer metastasis inhibition, 3D TME model; 46,000 tested, 0.1% active; Potency, µM (titrated, usually from 45.8 µM), for the others: at the highest dose activity change, negative = inhibition, usual class: inhibitors; SKOV3ip1-GFP adhesion/invasion on 3D omental model, fluorescence;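 also: potency is read from the fitted curve at half-maximal effect; plate controls were DMSO wells for no effect and tomatine positive control wells for full effect; nearly all actives have a fitted effect of over 65% in size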
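Adhesion/invasion was scored as fixed GFP-labeled SKOV3ip1 cell counts (488/509 nm), normalized to DMSO and tomatine controls. Cancer cells in serum-free medium, with four compound doses (0.36-46 umol/L), sat 2 hr at RT then 16 hr at 37 C on a 48 hr fibroblast/mesothelial/ECM culture.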
HTT-AS promoter = activates huntingtin-antisense promoter activity. HEK293 HTT-AS promoter firefly luciferase reporter, 24 h; response scale: percent change from vehicle, -100% = no light. AID 1508624. 48,000 tested, 0.24% active. Potency, µM (highest dose often 57.5 µM), inactives show at the highest dose activity change, positive = activation, hits mostly activators; also: potency is read from the fitted curve at half-maximal effect; nearly all actives have a fitted effect of over 55% in size
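Quantitative HTS used concentration series of up to 57.5 uM final on HEK293 luciferase reporter cells, 24 h at 37 degrees C. Readout was Dual-Glo firefly luminescence.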
HTT promoter inh = HTT promoter inhibition. HEK293 HTT promoter firefly luciferase reporter, 24 h. 48,000 tested, 0.93% active. Potency, µM (top dose mostly 57.5 µM), for inactives: at the highest dose activity change, negative = inhibition, most hits filed as inhibitors; also: potency is read from the fitted curve at half-maximal effect; nearly all actives have a fitted effect of over 50% in size
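Quantitative HTS used concentration series of up to 57.5 uM final on HEK293 luciferase reporter cells, 24 h at 37 degrees C. Readout was Dual-Glo firefly luminescence.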
An asterisk follows results filed as active; i = inactive; ? = inconclusive; . = no result given; ! = not confirmed by another sample; [ ] = another dose, or the depositor's remark. Unless noted, calls follow the shape of the dose curve; as a rule, active = well fitted curve in the direction sought with a large enough effect; inconclusive = small, poorly fitted or top-dose-only effect, or another doubt; inactive = no such curve, though single readings can be large; an effect the other way counts as inactive or inconclusive.

SMILES | DRV1 agonist | NTMT1 inhibitor | SKOV3 invasion | HTT-AS promoter | HTT promoter inh
Cc1nc2cc(-c3cccc(F)c3)nn2c(C)c1CCC(=O)N1CCN(c2ccc(F)cc2)CC1 | -2 | -10% | i | -61% | ?
COc1ccccc1/C=C/c1nc(C#N)c(N2CCCCCC2)o1 | -13 | -15% | i | -1% | -20%
COc1ccc(Cn2c(=O)[nH]c3cc(C(=O)N4CCN(c5cccc(Cl)c5)CC4)ccc3c2=O)cc1 | 14 | 9% | i | -12% | -11%
O=C(NCCc1ccccc1)c1cc(Nc2ccccc2)nc2ccccc12 | 7 | -5% | -5% | -14% | -14%
COc1cc(C(=O)NS(=O)(=O)c2ccccc2C)ccc1Cc1cn(C)c2ccc(NC(=O)OC3CCCC3)cc12 | 46 | 71µM* | ? | -31% | ?
Cc1ccc(OCCn2c(CCNC(=O)Cc3ccc(F)cc3F)nc3ccccc32)cc1 | . | -20% | . | . | .
Cc1oc2ccc(O)c(CN3CCN(C)CC3)c2c1C(=O)Nc1ccc(C(C)C)cc1 | -7 | . | -13% | . | .
Cc1c(Cl)cccc1NC(=O)c1cc2sccc2n1Cc1ccc(F)cc1 | 0 | 89µM* | i | -31% | -30%
C=C(C(=O)O)[C@H]1C[C@]2(C)C(=O)CC[C@]23O[C@H]1C[C@@H]3C | . | -3%[57.5 µM] | . | . | .
Cc1cc(NC(=O)CCc2nc3cccnc3n2Cc2cccs2)ccc1Br | -1 | -8% | 2% | -24% | ?
COc1ccc(C)cc1NS(=O)(=O)c1c(C(=O)N2CCC(C)CC2)c(C)n(C)c1C | -25 | -5% | 8% | -11% | -9%
CCOc1ccc(S(=O)(=O)NCCc2csc3nc(-c4ccc(F)cc4)nn23)cc1 | 38 | 2% | i | -42% | 25µM*
Cc1nn(C(C)C(=O)NC2CCC(C)CC2)c(=O)c2cc3sccc3n12 (stereo not given) | -14 | -3% | 9% | -3% | 0%
CCCCCCCCCCCCCCCCC(C(=O)O)C(O)(CC(=O)O)C(=O)O (stereo not given) | 12 | 3.5µM* | . | -11% | 12%
Cc1cccc(NS(=O)(=O)c2ccc3[nH]c4c(c3c2)CCCCCC4)c1 | 6 | -1% | -13% | -41% | ?
O=C(Nc1ccc(-c2ccnc(Nc3ccc(N4CCOCC4)cc3)n2)cc1)C1CCCN1 (stereo not given) | . | -4% | . | . | .
CCOc1ccc(S(=O)(=O)NCCc2csc3nc(-c4ccc(OC)c(OC)c4)nn23)cc1 | -8 | -4% | 12% | -3% | 16%
O=C(CSc1nc2c([nH]c3ccccc32)c(=O)n1-c1cccc(Cl)c1)N1CCOCC1 | 26 | -10% | -13% | -50% | ?
Cc1ccccc1Nc1c(-c2ccc(Cl)s2)nc2cccc(C)n12 | 61* | 1% | -4% | ? | 0%
O=C1c2[nH]nc(-c3ccc(Br)cc3)c2C(c2cccc(O)c2)N1c1ccc(Cl)cc1 (stereo not given) | 96* | 8% | -7% | -69% | ?
CC(C)(C)c1ccc(S(=O)(=O)N2CCC(c3ccncc3)CC2)cc1 | -1 | 3% | 14% | -88% | 16µM*
Cc1ccc(Cl)cc1N1CCN(C(=O)c2cccn2-c2nnc(N3CCCC3)s2)CC1 | 2 | -2% | 6% | -32% | ?
O=C(CSc1nnc(-c2ccccc2Br)n1-c1ccccc1)c1ccc(F)cc1 | 60* | -18% | i | -29% | -38%
Cc1nc2nc(C(F)(F)F)[nH]n2c(=O)c1Cc1ccccc1 | 26 | 9% | 14% | 7% | -12%
Cc1oc2ccc(O)c(CN3CCCC3)c2c1C(=O)Nc1ccc(C(C)C)cc1 | 118* | . | -1% | . | .
SMILES | DRV1 agonist | NTMT1 inhibitor | SKOV3 invasion | HTT-AS promoter | HTT promoter inh
COc1ccc(-c2noc(-c3cccnc3NCc3ccco3)n2)cc1 | -9 | -2% | -3% | 11µM* | 70%
COc1cc(OC)cc(-c2cc3nc(C)c(CCC(=O)NCc4ccccc4)c(C)n3n2)c1 | -19 | -5% | ? | -86% | 2µM*
O=C(c1ccc(Nc2nccc(-c3cc4ccccc4s3)n2)cc1)N1CCC(N2CCCC2)CC1 | . | 28µM*! | ? | -37% | -22%
CCOC(=O)c1ccc(N2C(=O)c3n[nH]c(-c4cccs4)c3C2c2ccc(CC)cc2)cc1 (stereo not given) | -17 | 14% | ? | -81% | 20µM*
Cc1cc(NS(=O)(=O)c2ccc3c(c2)CCC(=O)N3)ccc1Cl | . | -1%[57.5 µM] | . | . | .
CCn1c(=O)cc(SCC(=O)NCc2ccccc2OC)c2ccccc21 | 38 | 0% | 5% | 1% | -18%
O=C(Nc1noc2ccccc12)c1ccc(F)cc1 | -24 | ? | 5% | ? | 60%
O=C(NCc1ccccc1Cl)C1CCC(CNS(=O)(=O)c2ccc(Br)s2)CC1 (stereo not given) | 98* | ? | 1% | -11% | -8%
Cc1cc(-c2nnc3n2CCCCC3)c(C)n1-c1ccc(Cl)cc1 | . | 23% | . | . | .
Cc1ccc(Cl)cc1-n1ncc2c(N3CCN(Cc4ccccc4)CC3)ncnc21 | 85* | -3% | 12% | -95% | 13µM*
CCOc1ccc2nc(N(Cc3cccnc3)C(=O)c3cccs3)sc2c1 | -20 | -10% | 6% | ? | 28%
COc1ccc2nc(NC(=O)Nc3ccccc3)sc2c1 | 101* | ? | . | ? | 20%
Cc1ccc(NC(=O)Cn2nc(C(F)(F)F)c3c2CCCC3)cc1 | 77* | -3% | 7% | -23% | ?
CCOc1ccc(/C=C(\C#N)C(=O)Nc2sc3c(c2C(=O)OC)C(C(=O)OC)CC3)cc1OC (stereo not given) | -5 | 10µM* | -3% | -20% | -17%
O=C(NCc1ccccc1)c1cc2sccc2n1Cc1ccc(Cl)cc1 | 38 | 1% | i | -13% | -7%
CN(CC1(C)CCCO1)S(=O)(=O)c1ccc(Cl)c(S(N)(=O)=O)c1 (stereo not given) | -20 | 7%[57.5 µM] | . | -7% | 8%
COc1ccc(Nc2cc(C)c3cc(NC(=O)COc4cccc(C)c4)ccc3n2)cc1 | 72* | 17% | -4% | -40% | ?
COc1ccc(S(=O)(=O)N(CC(=O)Nc2ccccc2Br)Cc2ccccc2)cc1 | -5 | ? | 1% | -24% | ?
CC[C@@H]1C(=O)N(C)c2cnc(Nc3ccc(C(=O)NC4CCC(N5CCN(CC6CC6)CC5)CC4)cc3OC)nc2N1C(C)C (stereo not given in full) | . | 25µM*! | ? | ? | -3%
COc1ccc(N2CCN(C(=O)c3nn(-c4ccc(C)cc4)c(=O)n(C)c3=O)CC2)cc1 | -18 | ? | -2% | -17% | -22%
CCc1ccc(OCC(=O)Nc2ccc(Cl)c(-c3nc4ncccc4o3)c2)cc1 | 118* | 5% | 1% | ? | 36%
COc1ccccc1C(=O)Nc1cccc(C(=O)OCc2cc(=O)n3ccsc3n2)c1 | -6 | 6% | 9% | 0% | -7%
CN(Cc1ccccc1)S(=O)(=O)c1nnc(NC(=O)c2cccc(Cl)c2)s1 | 68* | 12% | i | -31% | -9%
COc1ccc2sc(N(Cc3cccnc3)C(=O)c3cccs3)nc2c1 | 1 | ? | 7% | -32% | 14µM*
COCCc1nn2c(=O)cc(COC(=O)c3ccc(OC)c(OC)c3)nc2s1 | -10 | -2% | 4% | -15% | -9%
